Laboratory results from PubChem BioAssay AID1554 (Broad Institute, 2009).
Values joined by “and” are separate entries in the source; they are usually repeats but may differ in a detail not shown here. Equal entries are not always repeated. Among all 300,000 compounds or so, about 520 (0.17%) were called active. What follows is part of a selection rich in actives, with near analogues and random picks from the rest. Unmarked numbers belong to inactive results. No stated cut-off is given here; in the data, active means inhibition above about 50%; inconclusive means no clear call, values can overlap the other calls; inactive means below that.

assay: PubChem AID 1554; settings: BJeLR (HRASV12) viability, CellTiter-Glo ATP luminescence, 48 h; stronger effect = higher value; concentration not given here

Q: For `COc1cc([N+](=O)[O-])ccc1NC(=S)N1CCN(c2ccccn2)CC1`, which inhibition is on record?
A: Its inhibition is -1.41%.

Q: For `Cc1ccc2cc(C#N)c(NCCNC(=S)NCCCN3CCOCC3)nc2c1`, which inhibition is on record?
A: The inhibition was 4.4%.

Q: Which inhibition does the source give for `COc1cc(NC(=O)CSC(=S)N2CCCC2)c(OC)cc1Cl` here?
A: The inhibition was -1.51%.

Q: With `Cc1[nH]c(C)c(S(=O)(=O)N2CCN(c3cccc(C(F)(F)F)c3)CC2)c1C(=O)N1CCCCC1` as the compound, how does the inhibition read?
A: Its inhibition is 0.76%.

Q: For `COc1cccc(C(=O)Nc2ccc(N3CCN(C(=O)c4ccco4)CC3)cc2)c1`, which inhibition is on record?
A: The inhibition was 11.7%.

Q: For `COc1ccc(C(=O)N[C@H](C(=O)NCc2ccccc2)C(C)C)cc1`, which inhibition is on record?
A: The inhibition was -8.87%.

Q: With `CCOc1ccc(C(C)=O)cc1CSc1nnc(-c2ccncc2)n1CCOC` as the compound, how does the inhibition read?
A: The inhibition was -17.6%.

Q: For `O=C(NCc1ccc2c(c1)OCO2)c1cc2c(s1)CS(=O)(=O)C2`, which inhibition is on record?
A: Its inhibition is 5.68%.

Q: Which inhibition does the source give for `COc1ccc(N2CCN(C(C)=C3C(=O)c4ccccc4C3=O)CC2)cc1` here?
A: The inhibition was 2.27%.

Q: Which inhibition does the source give for `Oc1ccc2ccccc2c1N=Nc1nccs1` here?
A: The inhibition was 77.1% (active).

Q: For `O=C(/C=C/c1ccc([N+](=O)[O-])o1)NNC(=O)c1ccc(F)cc1`, which inhibition is on record?
A: Its inhibition is 60.3% (active).

Q: With `CCOc1ccc(OCCSc2nc3ccccc3n2CC(=O)O)cc1` as the compound, how does the inhibition read?
A: The inhibition was -3.19%.

Q: Which inhibition does the source give for `CCN(CC)CCCN=C(N)N` here?
A: Its inhibition is -2.78%.

Q: With `COc1ccccc1NC(=O)c1cc(N2C(=O)C3C4CCC(C4)C3C2=O)ccc1Cl` (stereo not given) as the compound, how does the inhibition read?
A: Its inhibition is -10.4%.

Q: For `CCCc1cc(=O)[nH]c(SCC(=O)OCc2ccccc2)n1`, which inhibition is on record?
A: The inhibition was -0.726%.

Q: Which inhibition does the source give for `O=C(c1cc(-c2ccc(Cl)s2)nc2ccccc12)N1CCOCC1` here?
A: The inhibition was -8.28%.

Q: Which inhibition does the source give for `CN(C)/C=C(\C#N)C(=O)c1cccnc1Oc1ccc(F)cc1F` here?
A: The inhibition was -6.11%.

Q: Which inhibition does the source give for `CC1CCCC(N2CCN(C(=O)c3ccc(F)cc3)CC2)C1` (stereo not given) here?
A: The inhibition was -5.87%.

Q: Which inhibition does the source give for `O=C(N/N=C/c1ccc([N+](=O)[O-])o1)c1cn(-c2ccccc2)nc1-c1ccc(F)cc1` here?
A: Its inhibition is -4.37%.

Q: Which inhibition does the source give for `Cc1cc(C)c(NC(=O)CN2CCCCCC2)c(C)c1` here?
A: The inhibition was -2.78%.

Q: Which inhibition does the source give for `CCCCCN1CC(O)=C(c2ccccc2)C1=N` here?
A: Its inhibition is -8.91%.

Q: Which inhibition does the source give for `COC(=O)CCSc1cc([N+](=O)[O-])cc2c1c(C1OCCS1)nn2-c1ccccc1` (stereo not given) here?
A: Its inhibition is 3.81%.

Q: For `Cc1ccc(-c2nn(-c3ccccc3)cc2/C=N/NC(=O)c2ccc3c(c2)OCO3)cc1`, which inhibition is on record?
A: Its inhibition is 11.4%.

Q: For `Cc1ccccc1NC(=O)c1nn(-c2ccc(F)c(F)c2)ccc1=O`, which inhibition is on record?
A: The inhibition was -12.5%.

Q: With `Cc1ccc(OC(=O)c2cncc(Br)c2)c(C)c1` as the compound, how does the inhibition read?
A: Its inhibition is -5.3%.

Q: With `O=C(NCCOc1cccnc1)c1ccc(OC2CCN(Cc3ccccn3)CC2)cc1` as the compound, how does the inhibition read?
A: Its inhibition is 113% (active).

Q: Which inhibition does the source give for `Cn1cc(CCC(=O)N2CCCC(C(=O)c3ccc(C(C)(C)C)cc3)C2)cn1` (stereo not given) here?
A: The inhibition was -7.89%.

Q: With `O=C(CCC(=O)NNc1nc2ccccc2c2nc(-c3ccccc3)nn12)NCCCN1CCCC1=O` as the compound, how does the inhibition read?
A: The inhibition was 0.872%.

Q: For `COc1ccc(COC(=O)NC(C(=O)O)c2ccccc2)cc1` (stereo not given), which inhibition is on record?
A: The inhibition was -0.701%.

Q: For `Cc1[nH]c2ccccc2c1-c1ccc(Cl)nn1`, which inhibition is on record?
A: The inhibition was 7.01%.

Q: For `COC(=O)c1ccc(COC(=O)c2c(C)nn(Cc3ccccc3Cl)c2Cl)o1`, which inhibition is on record?
A: The inhibition was -0.748%.

Q: With `O=C(Oc1ccc(-c2nc(-c3ccccn3)no2)cc1)c1ccccc1` as the compound, how does the inhibition read?
A: The inhibition was 61.8% (active).

Q: With `Cn1cc(CNC(=O)c2ccc(OC3CCN(Cc4ccccn4)CC3)cc2)cn1` as the compound, how does the inhibition read?
A: Its inhibition is 2.21%.

Q: Which inhibition does the source give for `C=CCn1c(SCC(=O)c2ccc(Br)cc2)nnc1C(C)NC(=O)Cc1ccc(OC)cc1` (stereo not given) here?
A: The inhibition was 2.52%.

Q: For `Cc1cccc(NC(=O)/C=C/c2ccc3c(c2)OCO3)n1`, which inhibition is on record?
A: The inhibition was -11.7%.

Q: Which inhibition does the source give for `CC1(C)CC(=O)C=C(N2CCCC2)C1` here?
A: The inhibition was 0.434%.

Q: Which inhibition does the source give for `CC(C)Cn1c(=O)c2ccccc2n2c(CCC(=O)NCc3ccccn3)nnc12` here?
A: Its inhibition is -6.38%.

Q: For `Cc1nnc(SC(C)C(=O)Nc2ccc(S(=O)(=O)NC3CCCCC3)cc2)s1` (stereo not given), which inhibition is on record?
A: Its inhibition is -6.12%.

Q: Which inhibition does the source give for `COc1cccc(C(=O)Nc2ccc(N3CCCC3)cc2)c1` here?
A: Its inhibition is 52.9% (active).

Q: With `CCC(C)Sc1nc2c(cnn2-c2ccc(F)cc2)c(=O)[nH]1` (stereo not given) as the compound, how does the inhibition read?
A: Its inhibition is -2.29%.

Q: With `CCOC(=O)C1=C(CSc2nnnn2C)N(C)C(=O)NC1c1ccccc1` (stereo not given) as the compound, how does the inhibition read?
A: Its inhibition is 0.916%.

Q: For `S=c1[nH]ccn1-c1ccc(Cl)cc1`, which inhibition is on record?
A: The inhibition was 1.81%.

Q: Which inhibition does the source give for `Cc1ccc(S(=O)(=O)n2cccc2CO)cc1` here?
A: The inhibition was -3.34%.

Q: Which inhibition does the source give for `CCc1ccc(-c2nn(-c3ccccc3)cc2CSC(=N)N)cc1` here?
A: The inhibition was 103% (active).

Q: With `Cc1ccc(NC(=O)c2cnc(SCC(=O)NCC3CCCO3)n(C)c2=O)cc1` (stereo not given) as the compound, how does the inhibition read?
A: Its inhibition is 1.95%.

Q: Which inhibition does the source give for `CC1(C)Oc2ccc3ccc(=O)oc3c2/C(=N/O)C1=O` here?
A: Its inhibition is 0.973%.

Q: For `Cc1cc([N+](=O)[O-])nn1Cc1ccc(F)cc1`, which inhibition is on record?
A: Its inhibition is 7.4%.

Q: For `CN(C)N1C(N)=C(C#N)C(c2ccc(Br)cc2)C2=C1CCCC2=O` (stereo not given), which inhibition is on record?
A: The inhibition was -10.4%.

Q: Which inhibition does the source give for `Cc1cc(Oc2ccc(Cl)cc2)nc(SCC(=O)c2ccccc2)n1` here?
A: Its inhibition is -7.21%.

Q: With `Cc1ccc(NC(=O)/C(=C/c2ccc([N+](=O)[O-])cc2)NC(=O)c2ccccc2)cc1` as the compound, how does the inhibition read?
A: The inhibition was -1.53%.

Q: Which inhibition does the source give for `N#Cc1cccc(CN2CCC(=O)N([C@H](CO)c3ccccc3)CC2)c1` here?
A: The inhibition was 4.84%.

Q: For `CCOC(=O)c1sc(NC(=O)CSc2nc(O)c(Cc3ccccc3)c(=O)[nH]2)nc1C`, which inhibition is on record?
A: The inhibition was 5.77%.

Q: With `CC1(C)CC(N2CCN(C(c3ccccc3)c3ccccc3)CC2)=CC(=[N+]2CCCCC2)C1` as the compound, how does the inhibition read?
A: The inhibition was 70.6% (active).

Q: For `COc1ccc(C(CCN(Cc2ccc(OC)c(OC)c2)C(=O)CCl)c2ccccc2)cc1` (stereo not given), which inhibition is on record?
A: The inhibition was 85.3% (active).

Q: Which inhibition does the source give for `CC(C)(C)SCCSC1=CC(=O)CC(c2ccccc2)C1` (stereo not given) here?
A: The inhibition was 7.66%.

Q: With `Cc1ccc(Oc2nc(-c3ccccn3)nc3ccccc23)cc1` as the compound, how does the inhibition read?
A: The inhibition was 4.2%.

Q: For `Cc1ccc(/C=C/C(=O)Nc2ccc([N+](=O)[O-])c(NC(=O)/C=C/c3ccc(C)o3)c2)o1`, which inhibition is on record?
A: Its inhibition is -29.1%.

Q: Which inhibition does the source give for `COc1ccc(CN(C)C(=O)CC(c2ccccc2)c2ccccc2)cc1` here?
A: The inhibition was 3.85%.

Q: With `COC(=O)[C@H]1[C@H]2C[C@H]3c4[nH]c5ccccc5c4CCN3C[C@@H]2CC[C@@H]1O` as the compound, how does the inhibition read?
A: Its inhibition is -6.61% and 2.06%.

Q: For `CSCCC(NC(=O)COc1ccccc1)C(=O)OCCOc1ccc(F)cc1` (stereo not given), which inhibition is on record?
A: The inhibition was -6.51%.
